Laboratory results published in PubChem BioAssay (NCATS).
Inconclusive results are not listed. Calls of active or inactive are those of the source. Unless noted, calls follow the shape of the dose curve; as a rule, active = well fitted curve in the direction sought with a large enough effect; inconclusive = small, poorly fitted or top-dose-only effect, or another doubt; inactive = no such curve, though single readings can be large; an effect the other way counts as inactive or inconclusive.

Key:
[1] = biological target: Glucocorticoid receptor (Homo sapiens) (UniProt P04150); experiment: GR-GFP Redistribution (AID 450;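 active = compounds whose dose series gives a full or clear partial fitted curve of increased nuclear translocation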; also: potency is read from the fitted curve at half-maximal effect)
[2] = biological target: Glucocorticoid receptor (Homo sapiens) (UniProt P04150); experiment: GR-EFC Redistribution (AID 451; calls by dose curve; also: potency is read from the fitted curve at half-maximal effect); conditions: CHO-K1 GR-EFC translocation, beta-gal luminescence, 2 h
Procedure, shortened: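 CHO-K1 cells expressing nuclear EA and GR-ED fragments of b-gal; compounds titrated up to 46 uM final, 2 h at 37 C. GR nuclear translocation read as complemented b-gal luminescence after 1 h RT detection.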

[3] = biological target: Mitogen-activated protein kinase 10 (Mus musculus) (UniProt Q61831); experiment: JNK3 AlphaScreen Assay (AID 530; active = well fitted curve in either direction with a large enough effect, not every such curve was filed as active;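 also: kinase came from lysate of stimulated human HepG2 cells; signal reports phosphorylation of biotinylated GST-cJun 1-79 at Ser73 with 10 µM ATP; % is scaled to controls: 0 for no effect and ±100 for the full control effect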)
Procedure, shortened: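 Activity was read by AlphaScreen after JNK3-containing HepG2 lysate (cytokine pre-activated) phosphorylated biotinylated GST-cJun with 10 uM ATP at room temperature. Phospho-Ser73 cJun antibody with Protein-A acceptor beads provided detection.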

[4] = biological target: 3',5'-cyclic-AMP phosphodiesterase 4B (Homo sapiens) (UniProt Q07343); experiment: qHTS Assay for Inhibitors of PDE-IV (AID 607; active = well fitted activation curve with a large enough effect in the main read-out, with a control signal flat, not every such curve was filed as active; also: % of control where 0% means no effect)
Procedure, shortened: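 Cell-based read-out of cAMP via a modified cyclic nucleotide-gated channel and membrane potential dye (535/590 nm) in HEK293 cells expressing PDE4 endogenously. Compounds tested up to 22.9 uM final; 100 uM RO 20-1724 reference.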

[5] = biological target: Cytochrome P450 2C9 (Homo sapiens) (UniProt P11712); experiment: qHTS Assay for Inhibitors and Substrates of Cytochrome P450 2C9 (AID 883); also: potency is read from the fitted curve at half-maximal effect; nearly all actives have a fitted effect of over 60% in size
Procedure, shortened: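 Signal: luciferase luminescence reporting luciferin produced by CYP2C9. Conditions: 10nM enzyme, Luciferin-H 100uM at KM, 25mM KPO4, 37C, 60 min NADPH-driven reaction. Reference: 57uM sulphaphenazole as 100% inhibition.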

[6] = biological target: Cytochrome P450 2D6 (Homo sapiens) (UniProt P10635); experiment: qHTS Assay for Inhibitors and Substrates of Cytochrome P450 2D6 (AID 891);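 also: luciferin methyl ether substrate demethylated by CYP2D6 with NADPH regeneration; % is scaled to controls: 0 for no effect and ±100 for the full control effect; nearly all actives have a fitted effect of over 60% in size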
Procedure, shortened: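 Luminescent read-out of luciferin formed by 5 nM human CYP2D6 demethylating 30 uM Luciferin-ME EGE (Km level) over 60 min at room temperature after NADPH regeneration addition. Data normalized to full inhibition by 1.43 uM quinidine.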

[7] = biological target: Tumor susceptibility gene 101 protein (Homo sapiens) (UniProt Q99816); experiment: qHTS Assay for Iinhibitors of HIV-1 Budding by Blocking the Interaction of PTAP/TSG101: Hit Validation (AID 651600); also: % is scaled to controls: 0 for no effect and ±100 for the full control effect; nearly all actives have a fitted effect of over 70% in size
Procedure, shortened: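 Tsg101 binding domain 10 uM + FITC-PTAP peptide 50 nM (final), 10 mM HEPES pH 7.5/0.15 M NaCl/0.01% Tween 20/3 mM EDTA/0.1 mM TCEP; 20 min RT; FP read, FITC filters.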

[8] = biological target: ATP-dependent 6-phosphofructokinase (Trypanosoma brucei brucei) (UniProt O15648); experiment: qHTS Assay to Find Inhibitors of T. brucei phosphofructokinase: hit validation (AID 492961);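 also: luminescence reports ADP formed as PFK phosphorylates fructose-6-phosphate with ATP; % is scaled to controls: 0 for no effect and ±100 for the full control effect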
Procedure, shortened: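 Inhibition of parasite PFK is measured as reduced ADP formation, quantified via luciferase after ATP depletion. Assay used 0.1 mM ATP, 0.5 mM F6P, 1.25 nM enzyme, 45 min incubation.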

[9] = biological target: DNA dC->dU-editing enzyme APOBEC-3G (Homo sapiens) (UniProt Q9HC16); experiment: qHTS for inhibitors of Vif-A3G interactions: Validation (AID 588379); also: 0% is about no effect
Procedure, shortened: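 Yellow fluorescence (Ex 488, Em 500-530) of Vif-coexpressing HeLa A3G-eYFP cells, scanned by Acumen cytometer, reports blocked A3G degradation. Cells plated at 700/well overnight at 37 deg C before compound addition, then a further overnight compound incubation at 37 deg C.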

[10] = biological target: Luciferin 4-monooxygenase (Photinus pyralis) (UniProt P08659); experiment: Biochemical firefly luciferase enzyme assay for NPC (AID 624030);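 also: purified P. pyralis luciferase at 10 nM with luciferin and ATP substrate; 0% = DMSO and -100% = full luciferase inhibition by PTC124 control; nearly all actives have a fitted effect of over 70% in size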
Procedure, shortened: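 Purified P. pyralis luciferase at 10 nM in 50 mM Tris Acetate (final), luminescence read within 5 minutes of enzyme addition to compounds. Activity normalised to PTC124 versus DMSO; concentration-response curves classed by r2, magnitude and activity.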

[11] = S16 Schwann cell viability assay (CellTiter-Glo assay) (AID 624031);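 also: cellular ATP luminescence as a viability measure; plate controls were DMSO-treated cells for no effect and cell-free wells for full effect; nearly all actives have a fitted effect of over 70% in size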
Procedure, shortened: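 This viability control uses native rat S16 Schwann cells grown in DMEM plus 10% FBS. After a 24 h compound treatment at 37 °C, CellTiter-Glo luminescence reports ATP content, scaled against DMSO-treated and cell-free wells.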

[12] = S16 Schwann cell PMP22 intronic element firefly luciferase assay (AID 624032);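 also: plate controls were DMSO for no effect and PTC124 positive control mean for full effect; nearly all actives have a fitted effect of over 30% in size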
Procedure, shortened: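 Rat S16 Schwann cells stably carrying firefly luciferase driven by a PMP22 intronic element, in 10% FBS, treated 24 h at 37 C. ONE-Glo luminescence normalized to PTC124 control and DMSO (0%); curves classed by r2, magnitude and activity.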

[13] = S16 Schwann cell PMP22 intronic element beta-lactamase assay (AID 624044; calls by dose curve;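 also: 0% = DMSO and -100% = potassium clavulanate positive control; nearly all actives have a fitted effect of over 15% in size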); conditions: S16 rat Schwann cells, PMP22 element beta-lactamase FRET, 24 h; ratio activity, negative = inhibition: at 38.3 µM (top of the series)
Procedure, shortened: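 Beta-lactamase reporter under a PMP22 intronic regulatory element in stable S16 rat Schwann cells; 24 h compound exposure. 460 nm blue signal normalized between DMSO (0%) and potassium clavulanate, with 535 nm FRET tracking viability; curves classed by r2 and response.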

[14] = qHTS profiling for inhibitors of Plasmodium falciparum proliferation (AID 504749); also: nearly all actives have a fitted effect of over 60% in size; also: potency is read from the fitted curve at half-maximal effect;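 as to activity, negative = inhibition: 0% = DMSO vehicle and full inhibition = artemisinin control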; conditions: P. falciparum in erythrocytes, SYBR Green DNA, 72 h, at 28.7 µM (top of the series)
Procedure, shortened: (§1)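 Each compound contacts P. falciparum-infected red blood cells for 72 h at 37 C; lysis buffer (Tris, EDTA, saponin, Triton X, SYBR Green I) is added and fluorescence measured next morning; values normalized to controls.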

3D7 = experiment: as above; conditions: P. falciparum in erythrocytes, SYBR Green DNA, 72 h; series mostly up to 28.7 µM
Procedure, shortened: as §1

C2A = experiment: as above; conditions: P. falciparum in erythrocytes, SYBR Green DNA, 72 h; series mostly up to 28.7 µM
Procedure, shortened: as §1

CP191 = experiment: as above; conditions: P. falciparum in erythrocytes, SYBR Green DNA, 72 h; series mostly up to 28.7 µM
Procedure, shortened: as §1

CP192 = experiment: as above; conditions: P. falciparum in erythrocytes, SYBR Green DNA, 72 h; series mostly up to 28.7 µM
Procedure, shortened: as §1

CP217 = experiment: as above; conditions: P. falciparum in erythrocytes, SYBR Green DNA, 72 h; series mostly up to 28.7 µM
Procedure, shortened: as §1

CP237 = experiment: as above; conditions: P. falciparum in erythrocytes, SYBR Green DNA, 72 h; series mostly up to 28.7 µM
Procedure, shortened: as §1

CP250 = experiment: as above; conditions: P. falciparum in erythrocytes, SYBR Green DNA, 72 h; series mostly up to 28.7 µM
Procedure, shortened: as §1

CP256 = experiment: as above; conditions: P. falciparum in erythrocytes, SYBR Green DNA, 72 h; series mostly up to 28.7 µM
Procedure, shortened: as §1

CP262 = experiment: as above; conditions: P. falciparum in erythrocytes, SYBR Green DNA, 72 h; series mostly up to 28.7 µM
Procedure, shortened: as §1

CP268 = experiment: as above; conditions: P. falciparum in erythrocytes, SYBR Green DNA, 72 h; series mostly up to 28.7 µM
Procedure, shortened: as §1

CP269 = experiment: as above; conditions: P. falciparum in erythrocytes, SYBR Green DNA, 72 h; series mostly up to 28.7 µM
Procedure, shortened: as §1

CP297 = experiment: as above; conditions: P. falciparum in erythrocytes, SYBR Green DNA, 72 h; series mostly up to 28.7 µM
Procedure, shortened: as §1

CP315 = experiment: as above; conditions: P. falciparum in erythrocytes, SYBR Green DNA, 72 h; series mostly up to 28.7 µM
Procedure, shortened: as §1

CP329 = experiment: as above; conditions: P. falciparum in erythrocytes, SYBR Green DNA, 72 h; series mostly up to 28.7 µM
Procedure, shortened: as §1

DIV14 = experiment: as above; conditions: P. falciparum in erythrocytes, SYBR Green DNA, 72 h; series mostly up to 28.7 µM
Procedure, shortened: as §1

DIV17 = experiment: as above; conditions: P. falciparum in erythrocytes, SYBR Green DNA, 72 h; series mostly up to 28.7 µM
Procedure, shortened: as §1

Dd2 = experiment: as above; conditions: P. falciparum in erythrocytes, SYBR Green DNA, 72 h; series mostly up to 28.7 µM
Procedure, shortened: as §1

ECU = experiment: as above; conditions: P. falciparum in erythrocytes, SYBR Green DNA, 72 h; series mostly up to 28.7 µM
Procedure, shortened: as §1

FAB9 = experiment: as above; conditions: P. falciparum in erythrocytes, SYBR Green DNA, 72 h; series mostly up to 28.7 µM
Procedure, shortened: as §1

GB4 = experiment: as above; conditions: P. falciparum in erythrocytes, SYBR Green DNA, 72 h; series mostly up to 28.7 µM
Procedure, shortened: as §1

HB3 = experiment: as above; conditions: P. falciparum in erythrocytes, SYBR Green DNA, 72 h; series mostly up to 28.7 µM
Procedure, shortened: as §1

JCK = experiment: as above; conditions: P. falciparum in erythrocytes, SYBR Green DNA, 72 h; series mostly up to 28.7 µM
Procedure, shortened: as §1

PAD = experiment: as above; conditions: P. falciparum in erythrocytes, SYBR Green DNA, 72 h; series mostly up to 28.7 µM
Procedure, shortened: as §1

PC49 = experiment: as above; conditions: P. falciparum in erythrocytes, SYBR Green DNA, 72 h; series mostly up to 28.7 µM
Procedure, shortened: as §1

TAB113 = experiment: as above; conditions: P. falciparum in erythrocytes, SYBR Green DNA, 72 h; series mostly up to 28.7 µM
Procedure, shortened: as §1

W2 = experiment: as above; conditions: P. falciparum in erythrocytes, SYBR Green DNA, 72 h; series mostly up to 28.7 µM
Procedure, shortened: as §1

Glucocorticoid receptor (Homo sapiens), sequence (P04150 whole entry, looked up, the tested form may be a part): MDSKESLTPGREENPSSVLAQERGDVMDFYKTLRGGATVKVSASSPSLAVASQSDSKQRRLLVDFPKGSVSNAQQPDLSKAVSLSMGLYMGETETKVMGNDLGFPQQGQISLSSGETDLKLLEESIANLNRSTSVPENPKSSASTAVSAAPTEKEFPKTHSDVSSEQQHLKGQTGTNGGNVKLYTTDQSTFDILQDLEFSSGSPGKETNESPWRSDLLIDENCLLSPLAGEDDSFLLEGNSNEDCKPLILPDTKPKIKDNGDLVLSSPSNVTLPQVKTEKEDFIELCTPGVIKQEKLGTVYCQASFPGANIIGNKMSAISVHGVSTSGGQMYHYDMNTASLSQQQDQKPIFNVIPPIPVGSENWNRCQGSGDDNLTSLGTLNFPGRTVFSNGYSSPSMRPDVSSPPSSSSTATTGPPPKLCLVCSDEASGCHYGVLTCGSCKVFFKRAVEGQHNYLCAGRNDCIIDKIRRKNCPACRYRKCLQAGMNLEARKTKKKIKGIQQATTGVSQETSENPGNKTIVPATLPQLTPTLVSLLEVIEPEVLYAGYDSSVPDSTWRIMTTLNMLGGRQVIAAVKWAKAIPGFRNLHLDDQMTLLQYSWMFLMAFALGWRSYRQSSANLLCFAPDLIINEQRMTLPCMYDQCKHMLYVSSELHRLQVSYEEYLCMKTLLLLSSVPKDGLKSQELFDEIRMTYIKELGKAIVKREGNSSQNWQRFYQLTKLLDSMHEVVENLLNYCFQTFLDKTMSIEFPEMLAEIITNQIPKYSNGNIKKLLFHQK
3',5'-cyclic-AMP phosphodiesterase 4B (Homo sapiens), sequence (Q07343 whole entry, looked up): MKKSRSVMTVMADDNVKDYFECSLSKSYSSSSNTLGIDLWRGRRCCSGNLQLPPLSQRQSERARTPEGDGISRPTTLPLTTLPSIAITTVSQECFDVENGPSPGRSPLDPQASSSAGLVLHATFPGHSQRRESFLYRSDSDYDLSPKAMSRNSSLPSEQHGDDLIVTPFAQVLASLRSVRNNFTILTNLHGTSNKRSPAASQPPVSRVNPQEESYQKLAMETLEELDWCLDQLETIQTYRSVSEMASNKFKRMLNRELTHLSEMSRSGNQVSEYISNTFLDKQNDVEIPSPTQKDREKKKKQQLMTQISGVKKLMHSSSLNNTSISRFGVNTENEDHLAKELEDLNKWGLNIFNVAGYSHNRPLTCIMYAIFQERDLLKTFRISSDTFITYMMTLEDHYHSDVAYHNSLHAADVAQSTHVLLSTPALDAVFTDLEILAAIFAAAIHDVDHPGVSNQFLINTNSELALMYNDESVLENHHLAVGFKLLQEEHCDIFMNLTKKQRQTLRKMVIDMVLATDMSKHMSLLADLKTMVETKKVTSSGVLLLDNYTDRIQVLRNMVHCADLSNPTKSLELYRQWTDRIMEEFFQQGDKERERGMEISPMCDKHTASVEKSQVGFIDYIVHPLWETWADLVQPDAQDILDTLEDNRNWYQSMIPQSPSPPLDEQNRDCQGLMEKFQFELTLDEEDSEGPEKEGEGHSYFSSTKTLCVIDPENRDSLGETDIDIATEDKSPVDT
Cytochrome P450 2C9 (Homo sapiens), sequence (P11712 whole entry, looked up): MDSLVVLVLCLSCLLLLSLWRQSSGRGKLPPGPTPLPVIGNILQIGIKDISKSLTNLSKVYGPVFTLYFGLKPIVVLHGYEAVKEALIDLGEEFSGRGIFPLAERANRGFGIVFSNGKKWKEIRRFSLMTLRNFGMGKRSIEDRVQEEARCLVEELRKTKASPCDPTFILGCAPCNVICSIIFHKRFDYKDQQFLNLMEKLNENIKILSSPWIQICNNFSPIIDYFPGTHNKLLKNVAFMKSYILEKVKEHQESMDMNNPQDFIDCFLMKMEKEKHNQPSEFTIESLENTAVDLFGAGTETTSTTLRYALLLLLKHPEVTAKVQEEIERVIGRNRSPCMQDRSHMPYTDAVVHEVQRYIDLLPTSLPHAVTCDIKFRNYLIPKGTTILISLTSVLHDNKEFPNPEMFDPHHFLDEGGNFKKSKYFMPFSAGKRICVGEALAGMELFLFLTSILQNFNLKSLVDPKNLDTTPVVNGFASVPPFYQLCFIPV
DNA dC->dU-editing enzyme APOBEC-3G (Homo sapiens), sequence (Q9HC16 whole entry, looked up): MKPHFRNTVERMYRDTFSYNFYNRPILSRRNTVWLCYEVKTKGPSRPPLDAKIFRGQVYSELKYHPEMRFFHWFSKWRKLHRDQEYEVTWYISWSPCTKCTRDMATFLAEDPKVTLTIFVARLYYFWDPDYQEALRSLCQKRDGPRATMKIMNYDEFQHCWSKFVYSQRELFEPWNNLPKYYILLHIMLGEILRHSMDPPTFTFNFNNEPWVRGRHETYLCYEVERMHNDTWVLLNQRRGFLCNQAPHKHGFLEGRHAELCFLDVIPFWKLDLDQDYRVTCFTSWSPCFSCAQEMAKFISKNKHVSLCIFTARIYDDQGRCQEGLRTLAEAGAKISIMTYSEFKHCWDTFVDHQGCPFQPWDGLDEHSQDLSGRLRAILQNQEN
ATP-dependent 6-phosphofructokinase (Trypanosoma brucei brucei), sequence (O15648 whole entry, looked up): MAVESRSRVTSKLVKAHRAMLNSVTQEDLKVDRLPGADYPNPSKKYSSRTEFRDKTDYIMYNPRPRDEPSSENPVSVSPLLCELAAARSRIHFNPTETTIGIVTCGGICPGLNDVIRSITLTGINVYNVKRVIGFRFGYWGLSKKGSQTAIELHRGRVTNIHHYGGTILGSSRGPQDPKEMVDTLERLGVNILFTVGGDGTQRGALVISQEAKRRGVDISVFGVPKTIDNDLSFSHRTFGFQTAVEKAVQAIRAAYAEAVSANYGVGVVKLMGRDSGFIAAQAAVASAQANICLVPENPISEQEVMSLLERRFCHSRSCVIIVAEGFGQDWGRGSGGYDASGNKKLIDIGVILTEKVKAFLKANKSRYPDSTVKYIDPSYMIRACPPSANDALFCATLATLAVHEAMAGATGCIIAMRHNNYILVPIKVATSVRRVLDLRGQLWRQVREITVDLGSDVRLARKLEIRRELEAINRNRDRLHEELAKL
Tumor susceptibility gene 101 protein (Homo sapiens), sequence (Q99816 whole entry, looked up, the tested form may be a part): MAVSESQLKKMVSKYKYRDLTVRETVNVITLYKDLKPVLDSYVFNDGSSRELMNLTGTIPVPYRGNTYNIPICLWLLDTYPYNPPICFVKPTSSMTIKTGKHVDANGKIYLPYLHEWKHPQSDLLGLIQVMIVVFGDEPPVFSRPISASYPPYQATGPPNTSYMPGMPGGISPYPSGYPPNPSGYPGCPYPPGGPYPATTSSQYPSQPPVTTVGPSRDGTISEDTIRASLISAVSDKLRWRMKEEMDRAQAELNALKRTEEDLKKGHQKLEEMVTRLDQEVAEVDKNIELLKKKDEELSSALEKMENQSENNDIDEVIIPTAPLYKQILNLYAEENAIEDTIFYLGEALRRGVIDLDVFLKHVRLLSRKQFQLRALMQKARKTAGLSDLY
Luciferin 4-monooxygenase (Photinus pyralis), sequence (P08659 whole entry, looked up): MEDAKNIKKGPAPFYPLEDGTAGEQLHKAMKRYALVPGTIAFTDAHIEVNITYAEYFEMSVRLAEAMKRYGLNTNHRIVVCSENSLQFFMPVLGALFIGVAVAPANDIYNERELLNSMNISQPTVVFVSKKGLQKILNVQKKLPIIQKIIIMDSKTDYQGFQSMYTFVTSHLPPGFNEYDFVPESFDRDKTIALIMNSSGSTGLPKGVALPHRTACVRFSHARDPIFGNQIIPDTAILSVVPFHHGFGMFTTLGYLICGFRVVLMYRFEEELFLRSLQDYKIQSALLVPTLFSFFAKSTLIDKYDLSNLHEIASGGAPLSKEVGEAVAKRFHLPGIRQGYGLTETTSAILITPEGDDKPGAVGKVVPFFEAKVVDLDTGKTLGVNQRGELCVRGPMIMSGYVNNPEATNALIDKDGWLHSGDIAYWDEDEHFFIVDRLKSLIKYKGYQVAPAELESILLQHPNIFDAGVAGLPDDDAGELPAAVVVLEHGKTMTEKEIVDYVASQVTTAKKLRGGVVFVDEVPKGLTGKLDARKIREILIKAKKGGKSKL
Cytochrome P450 2D6 (Homo sapiens), sequence (P10635 whole entry, looked up): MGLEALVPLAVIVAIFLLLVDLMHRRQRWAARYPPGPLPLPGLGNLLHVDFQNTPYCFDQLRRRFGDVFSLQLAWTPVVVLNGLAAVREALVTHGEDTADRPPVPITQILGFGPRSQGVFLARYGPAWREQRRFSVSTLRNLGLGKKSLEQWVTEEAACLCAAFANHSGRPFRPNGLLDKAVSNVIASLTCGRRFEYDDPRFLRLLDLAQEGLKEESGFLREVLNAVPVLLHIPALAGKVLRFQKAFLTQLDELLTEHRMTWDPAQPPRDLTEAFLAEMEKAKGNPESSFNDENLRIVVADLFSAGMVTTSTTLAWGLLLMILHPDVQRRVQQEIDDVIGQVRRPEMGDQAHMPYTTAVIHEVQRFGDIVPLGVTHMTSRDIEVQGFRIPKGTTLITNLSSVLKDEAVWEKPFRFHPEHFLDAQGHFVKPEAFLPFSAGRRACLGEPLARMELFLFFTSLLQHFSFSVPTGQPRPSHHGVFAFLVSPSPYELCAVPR

C=C[C@@]1(C)C=C2CC[C@@H]3[C@](C)(CCC[C@@]3(C)C(=O)O)[C@H]2CC1
active: Potency [5] 6.31 µM
inactive: Potency [1] > 46 µM | Potency [2] > 46 µM | Potency [3] | Potency [4] | Potency [6]

CCN(CC)C(=O)c1sc2nc(-c3cccs3)cc(-c3cccs3)c2c1N
inactive: Potency [1] > 20.6 µM | Potency [7]

CC1=CC(=O)C2=C(C)CC[C@@H]3[C@H](OC(=O)[C@H]3C)[C@H]12
inactive: Potency [1] > 46 µM | Potency [2] > 46 µM | Potency [3] | Potency [4]

Cc1ccc(N2C(=O)c3sc4nnc(C)c(=O)n4c3C2=O)cc1
inactive: Potency [1] > 20.6 µM

C[C@@](Cc1ccccc1)(NC(=O)CN)c1ccccc1
inactive: Potency [1] > 46 µM | Potency [2] > 46 µM | Potency [3] | Potency [8] | outcome [9] | Potency [10] | Potency [11] | Potency [12] | Potency [13] | activity, negative = inhibition ([14]; parasite line A) 17.9% | activity, negative = inhibition ([14]; parasite line B) 2.96% | Potency (3D7) | Potency (C2A) | Potency (CP191) | Potency (CP192) | Potency (CP217) | Potency (CP250) | Potency (CP256) | Potency (CP262) | Potency (CP268) | Potency (CP269) | Potency (CP315) | Potency (CP329) | Potency (ECU) | Potency (FAB9) | Potency (HB3) | Potency (JCK) | Potency (PAD) | Potency (TAB113)
active: Potency (CP237) 5.62 µM | Potency (CP297) 9.53 µM | Potency (DIV14) 3.79 µM | Potency (DIV17) 4.78 µM | Potency (Dd2) 12.6 µM | Potency (GB4) 8.49 µM | Potency (PC49) 3.55 µM | Potency (W2) 3.79 µM
